# Inconclusive results are not listed. Calls of active or inactive are those of the source. Unless noted, calls follow the shape of the dose curve; as a rule, active = well fitted curve in the direction sought with a large enough effect; inconclusive = small, poorly fitted or top-dose-only effect, or another doubt; inactive = no such curve, though single readings can be large; an effect the other way counts as inactive or inconclusive.
# Experiments:
# [1] = molecular target: Lysosomal acid glucosylceramidase (Homo sapiens) (UniProt P04062); test: Glucocerebrosidase-p2 (AID 348; in the data active = potency below about 10 µM; also: potency is read from the fitted curve at half-maximal effect); settings: purified GBA, blue fluorogenic substrate, 40 min
# Sequence of Lysosomal acid glucosylceramidase (Homo sapiens) (P04062 whole entry, looked up): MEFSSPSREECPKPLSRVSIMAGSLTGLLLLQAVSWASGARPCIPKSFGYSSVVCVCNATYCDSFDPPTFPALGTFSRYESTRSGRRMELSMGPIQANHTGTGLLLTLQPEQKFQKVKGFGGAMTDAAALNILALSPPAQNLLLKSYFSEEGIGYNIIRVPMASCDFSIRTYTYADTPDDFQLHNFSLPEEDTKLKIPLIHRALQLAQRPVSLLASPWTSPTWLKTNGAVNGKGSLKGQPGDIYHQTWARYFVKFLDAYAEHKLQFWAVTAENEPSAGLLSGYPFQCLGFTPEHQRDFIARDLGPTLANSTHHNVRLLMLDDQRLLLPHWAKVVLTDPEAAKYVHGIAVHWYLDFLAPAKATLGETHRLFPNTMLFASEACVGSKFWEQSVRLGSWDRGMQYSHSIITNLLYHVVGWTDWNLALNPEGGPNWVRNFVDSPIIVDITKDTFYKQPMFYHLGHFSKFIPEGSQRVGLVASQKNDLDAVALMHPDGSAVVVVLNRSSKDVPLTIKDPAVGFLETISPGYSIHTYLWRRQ
# Procedure, shortened: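 Compounds titrated from 0.6 nM upwards against 0.2 nM enzyme in pH 5.9 citric acid/KH2PO4, taurocholate, tween-20; blue fluorogenic substrate 80 uM, 40 min room temperature, stopped and read Ex 365/Em 440 for AC50.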
# [2] = AP1 Signaling Pathway (AID 357; active = well fitted curve in either direction with a large enough effect, not every such curve was filed as active;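 also: ME-180 reporter cells stimulated with EGF at its EC50 level; % is scaled to controls: 0 for no effect and ±100 for the full control effect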); settings: ME-180 AP-1-bla reporter, EGF-induced, beta-lactamase ratio, 5 h; at 7.69 µM (top of the series) unless noted
# Procedure, shortened: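 Read-out was the 460nm/530nm emission ratio (excitation 405nm) after CCF4 loading for 2.5 hours at room temperature. Cells carried an AP-1-driven beta-lactamase reporter, were stimulated with EC50 EGF plus compound for 5 hours, and AC50 values came from titrations.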
# [3] = molecular target: Cytochrome P450 1A2 (Homo sapiens) (UniProt P05177); test: p450-cyp1a2 (AID 410; calls by dose curve; also: potency is read from the fitted curve at half-maximal effect;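 as to activity change, negative = inhibition: -100% = full effect of reference inhibitor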); settings: recombinant CYP1A2, luciferin-ME demethylation, luminescence; series mostly up to 57 µM
# Sequence of Cytochrome P450 1A2 (Homo sapiens) (P05177 whole entry, looked up): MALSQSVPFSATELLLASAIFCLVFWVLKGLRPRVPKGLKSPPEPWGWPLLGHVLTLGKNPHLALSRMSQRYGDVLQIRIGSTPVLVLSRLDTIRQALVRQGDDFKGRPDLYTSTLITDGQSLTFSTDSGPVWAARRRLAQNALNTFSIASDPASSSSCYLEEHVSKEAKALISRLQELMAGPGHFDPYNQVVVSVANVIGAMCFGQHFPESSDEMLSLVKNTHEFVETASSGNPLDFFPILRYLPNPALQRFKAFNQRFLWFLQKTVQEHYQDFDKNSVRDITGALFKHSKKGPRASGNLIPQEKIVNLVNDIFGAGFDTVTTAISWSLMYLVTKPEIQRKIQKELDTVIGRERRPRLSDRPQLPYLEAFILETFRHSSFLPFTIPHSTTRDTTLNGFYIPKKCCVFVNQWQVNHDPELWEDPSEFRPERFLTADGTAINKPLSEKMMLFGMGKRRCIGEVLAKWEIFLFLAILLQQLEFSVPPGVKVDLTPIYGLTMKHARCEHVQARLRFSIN
# Procedure, shortened: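 Inhibition was calculated relative to 57 uM furafylline (full inhibition). The reaction used human CYP1A2 at 20nM with Luciferin-ME at its Km, 100uM, driven by an NADPH-regenerating system for 60 min at room temperature.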
# [4] = NFAT Signaling Pathway (AID 444; active = well fitted curve in either direction with a large enough effect, not every such curve was filed as active;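 also: carbachol stimulus at about its EC50 of 1 µM final; % is scaled to controls: 0 for no effect and ±100 for the full control effect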); settings: Jurkat NFAT-bla M1, carbachol, beta-lactamase ratio, 5 h; at 7.69 µM (top of the series) unless noted
# Procedure, shortened: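 Read-out: CCF4 FRET ratio (460 nm/530 nm) after 1 h RT dye loading, used for %activity and AC50 from titration series. Cells: Jurkat NFAT-β-lactamase/M1 line, treated with compound plus 1 uM carbachol for 5 h, 37 °C.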
# [5] = Stat Signaling Pathway (AID 446; active = well fitted curve in either direction with a large enough effect, not every such curve was filed as active;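 also: ME-180 cervical cancer cells given 40 pM IL-6 alongside compound; SIE-controlled beta-lactamase reporter measured as 460/530 nm FRET emission ratio; % is scaled to controls: 0 for no effect and ±100 for the full control effect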); settings: ME-180 (cervical carcinoma) SIE beta-lactamase reporter, IL-6 stimulated, 5 h; at 7.69 µM (top of the series) unless noted
# Procedure, shortened: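 IL-6/STAT signaling read in ME-180 cells via an SIE beta-lactamase reporter. Stimulus was 40 pM IL-6 (its AC50) for 5 hrs, so both activation and inhibition register.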
# [6] = molecular target: Glucocorticoid receptor (Homo sapiens) (UniProt P04150); test: GR-GFP Redistribution (AID 450;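 active = compounds whose dose series gives a full or clear partial fitted curve of increased nuclear translocation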; also: potency is read from the fitted curve at half-maximal effect); settings: U2OS GR-GFP nuclear translocation, laser cytometry, 2 h
# Sequence of Glucocorticoid receptor (Homo sapiens) (P04150 whole entry, looked up, the tested form may be a part): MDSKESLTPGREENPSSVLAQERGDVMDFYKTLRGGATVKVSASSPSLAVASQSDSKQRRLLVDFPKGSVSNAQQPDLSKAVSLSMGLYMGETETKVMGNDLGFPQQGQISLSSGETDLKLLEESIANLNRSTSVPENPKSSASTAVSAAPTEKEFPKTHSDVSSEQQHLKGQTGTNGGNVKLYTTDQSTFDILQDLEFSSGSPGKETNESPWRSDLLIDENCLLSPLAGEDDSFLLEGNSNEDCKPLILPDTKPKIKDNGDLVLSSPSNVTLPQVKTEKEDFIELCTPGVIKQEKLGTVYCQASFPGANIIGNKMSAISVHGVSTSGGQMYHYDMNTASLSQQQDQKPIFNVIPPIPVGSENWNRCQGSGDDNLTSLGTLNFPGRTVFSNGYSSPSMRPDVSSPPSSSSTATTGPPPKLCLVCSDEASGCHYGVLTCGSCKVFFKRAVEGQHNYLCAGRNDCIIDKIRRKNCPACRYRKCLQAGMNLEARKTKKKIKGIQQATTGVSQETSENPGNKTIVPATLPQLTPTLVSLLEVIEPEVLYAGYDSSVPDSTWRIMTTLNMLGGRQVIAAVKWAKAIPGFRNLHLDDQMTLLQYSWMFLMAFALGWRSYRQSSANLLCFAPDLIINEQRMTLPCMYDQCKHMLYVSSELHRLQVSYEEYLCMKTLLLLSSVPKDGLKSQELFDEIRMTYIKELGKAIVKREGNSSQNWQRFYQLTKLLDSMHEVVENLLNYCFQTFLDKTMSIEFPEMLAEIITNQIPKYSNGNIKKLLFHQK
# [7] = molecular target: Glucocorticoid receptor (Homo sapiens) (UniProt P04150); test: GR-EFC Redistribution (AID 451; calls by dose curve; also: potency is read from the fitted curve at half-maximal effect); settings: CHO-K1 GR-EFC translocation, beta-gal luminescence, 2 h
# Procedure, shortened: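 Translocation of GR-ED fusion to nuclear EA restores b-gal, read by luminescence after 1 h room-temperature detection. Engineered CHO-K1 biosensor cells, 1,000/well, exposed 2 h at 37 C to titrations up to 46 uM final.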
# [8] = molecular target: Mitogen-activated protein kinase 10 (Mus musculus) (UniProt Q61831); test: JNK3 AlphaScreen Assay (AID 530; active = well fitted curve in either direction with a large enough effect, not every such curve was filed as active;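 also: kinase came from lysate of stimulated human HepG2 cells; signal reports phosphorylation of biotinylated GST-cJun 1-79 at Ser73 with 10 µM ATP; % is scaled to controls: 0 for no effect and ±100 for the full control effect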); settings: JNK3 lysate, c-Jun phosphorylation; series mostly up to 57.1 µM
# Procedure, shortened: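 Room-temperature AlphaScreen kinase assay; pre-activated HepG2 lysate as JNK3 source, biotin-GST-cJun(1-79) substrate, 10 uM ATP, compound 15 min preincubation.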
# [9] = molecular target: 3',5'-cyclic-AMP phosphodiesterase 4B (Homo sapiens) (UniProt Q07343); test: qHTS Assay for Inhibitors of PDE-IV (AID 607; active = well fitted activation curve with a large enough effect in the main read-out, with a control signal flat, not every such curve was filed as active; also: % of control where 0% means no effect); settings: HEK293 ACTOne CNG channel cells, membrane potential fluorescence; series mostly up to 22.9 µM
# Sequence of 3',5'-cyclic-AMP phosphodiesterase 4B (Homo sapiens) (Q07343 whole entry, looked up): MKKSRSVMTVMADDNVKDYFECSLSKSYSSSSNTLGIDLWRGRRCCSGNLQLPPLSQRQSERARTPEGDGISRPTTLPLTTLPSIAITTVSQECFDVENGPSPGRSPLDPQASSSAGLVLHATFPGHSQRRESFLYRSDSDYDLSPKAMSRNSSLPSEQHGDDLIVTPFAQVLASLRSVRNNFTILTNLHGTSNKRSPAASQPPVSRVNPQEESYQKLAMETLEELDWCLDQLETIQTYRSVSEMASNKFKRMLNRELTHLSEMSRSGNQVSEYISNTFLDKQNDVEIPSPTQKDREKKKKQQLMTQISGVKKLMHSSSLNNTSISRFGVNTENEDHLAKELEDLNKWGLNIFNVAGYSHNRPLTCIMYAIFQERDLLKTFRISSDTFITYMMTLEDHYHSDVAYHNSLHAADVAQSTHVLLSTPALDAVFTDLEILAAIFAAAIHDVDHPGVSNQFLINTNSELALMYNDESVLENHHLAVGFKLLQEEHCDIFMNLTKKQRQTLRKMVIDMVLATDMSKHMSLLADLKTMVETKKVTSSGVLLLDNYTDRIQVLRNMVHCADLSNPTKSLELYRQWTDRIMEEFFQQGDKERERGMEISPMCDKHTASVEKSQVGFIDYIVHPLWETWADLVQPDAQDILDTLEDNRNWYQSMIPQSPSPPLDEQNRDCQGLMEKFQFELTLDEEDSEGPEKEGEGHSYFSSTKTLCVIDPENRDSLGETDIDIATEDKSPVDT
# Procedure, shortened: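 Live HEK293 cells with a modified cyclic nucleotide-gated (CNG) channel report intracellular cAMP via membrane-potential dye fluorescence (ex 535/em 590 nm). Endogenous PDE-IV was targeted. Compounds were tested at up to 22.9 uM final; RO 20-1724 100 uM served as control.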
# [10] = molecular target: Cytochrome P450 3A4 (Homo sapiens) (UniProt P08684); test: qHTS Assay for Activators of Cytochrome P450 3A4 (AID 885); settings: recombinant CYP3A4, Luciferin-PPXE luminescence, 60 min; series mostly up to 57.1 µM; also: nearly all actives have a fitted effect of over 65% in size
# Sequence of Cytochrome P450 3A4 (Homo sapiens) (P08684 whole entry, looked up): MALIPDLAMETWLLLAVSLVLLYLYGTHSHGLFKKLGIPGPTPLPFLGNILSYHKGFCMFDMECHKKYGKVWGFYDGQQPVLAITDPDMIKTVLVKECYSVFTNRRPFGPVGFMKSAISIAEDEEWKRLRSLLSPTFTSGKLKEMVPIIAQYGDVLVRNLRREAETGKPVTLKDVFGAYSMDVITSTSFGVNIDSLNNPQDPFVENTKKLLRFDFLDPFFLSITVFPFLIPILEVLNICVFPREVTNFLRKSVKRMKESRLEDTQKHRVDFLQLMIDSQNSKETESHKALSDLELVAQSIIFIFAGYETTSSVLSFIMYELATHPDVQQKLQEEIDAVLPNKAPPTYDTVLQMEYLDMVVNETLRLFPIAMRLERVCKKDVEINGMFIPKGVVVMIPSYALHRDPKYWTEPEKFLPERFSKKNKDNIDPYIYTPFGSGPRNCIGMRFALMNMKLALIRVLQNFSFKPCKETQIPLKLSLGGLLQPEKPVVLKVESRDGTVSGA
# Procedure, shortened: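 Quantitative HTS format: compounds preincubated with 20nM human CYP3A4 and Luciferin-PPXE substrate at KM, reaction started by NADPH regeneration, stopped after 60 min, luciferase luminescence read 20 min later.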
# [11] = qHTS Assay for Lipid Storage Modulators (AID 1519; calls by dose curve); settings: Drosophila S3 cells, BODIPY lipid droplet/cell ratio, laser cytometry, cells loaded with oleic acid; for activity change, negative = inhibition: at 57.5 µM (top of the series)
# Procedure, shortened: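 Cells seeded at 5,000 per well were treated with compounds over a concentration series and loaded with oleic acid (400 uM, as added). Lipid droplet fluorescence (488 nm excitation, 500-530 nm channel) was read by laser-scanning cytometry and normalized to 20 uM Triacsin C.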
# [12] = molecular target: Dual specificity protein kinase CLK4 (Homo sapiens) (UniProt Q9HAZ1); test: qHTS Assay for Inhibitors of CDC-like Kinase 4 (Kinase-Glo Assay) (AID 1770); settings: recombinant Clk4, Kinase-Glo ATP depletion luminescence; series mostly up to 66.7 µM; also: % is scaled to controls: 0 for no effect and ±100 for the full control effect; nearly all actives have a fitted effect of over 65% in size
# Sequence of Dual specificity protein kinase CLK4 (Homo sapiens) (Q9HAZ1 whole entry, looked up): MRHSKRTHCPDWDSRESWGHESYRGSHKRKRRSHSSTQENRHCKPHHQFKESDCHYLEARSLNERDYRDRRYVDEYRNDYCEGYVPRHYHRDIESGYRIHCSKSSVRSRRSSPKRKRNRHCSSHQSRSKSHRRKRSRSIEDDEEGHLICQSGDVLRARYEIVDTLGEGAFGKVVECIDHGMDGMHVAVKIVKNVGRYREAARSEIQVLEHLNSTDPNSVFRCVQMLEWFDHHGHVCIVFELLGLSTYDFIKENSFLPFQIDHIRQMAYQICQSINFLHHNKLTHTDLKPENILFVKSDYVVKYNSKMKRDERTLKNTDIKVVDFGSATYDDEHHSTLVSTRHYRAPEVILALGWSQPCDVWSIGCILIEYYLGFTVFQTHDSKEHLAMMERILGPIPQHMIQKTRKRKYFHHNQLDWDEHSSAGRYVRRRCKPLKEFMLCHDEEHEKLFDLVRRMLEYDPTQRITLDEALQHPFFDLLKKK
# Procedure, shortened: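 Luminescent ATP-depletion read-out (Kinase-Glo) after 4.5 h room-temperature reaction of Clk4 (25 nM final) with RS peptide (100 uM) and ATP (1 uM), pH 7.5 Tris buffer with MgCl2 and DTT.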
# [13] = molecular target: Dual specificity protein kinase CLK4 (Homo sapiens) (UniProt Q9HAZ1); test: qHTS Assay for Inhibitors of CDC-like Kinase 4 (ADP-Glo Assay) (AID 1771); settings: recombinant CLK4, ADP-Glo luminescence; series mostly up to 80 µM; also: % is scaled to controls: 0 for no effect and ±100 for the full control effect; nearly all actives have a fitted effect of over 70% in size
# Procedure, shortened: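 Kinase reaction: Clk4 at 25 nM, RS repeat peptide substrate at 100 uM, ATP at 1 uM, 1 hr, room temperature. Product ADP detected as luciferase signal via ADP-Glo.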
# [14] = molecular target: Dual specificity protein kinase CLK4 (Homo sapiens) (UniProt Q9HAZ1); test: qHTS Assay for Inhibitors of CDC-like Kinase 4 (ADP-FP Assay) (AID 1795); settings: Transcreener ADP fluorescence polarization; series mostly up to 50 µM;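 also: recombinant human CLK4 phosphorylating RS repeat peptide at 1 µM ATP; % is scaled to controls: 0 for no effect and ±100 for the full control effect; nearly all actives have a fitted effect of over 60% in size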
# Procedure, shortened: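 Kinase activity was measured as ADP production using Transcreener orange tracer (4 nM) and ADP antibody (1 ug/mL) fluorescence polarization, with ADP calculated from a calibration curve. The 1 h reaction contained 6.25 nM Clk4, 1 uM ATP and 100 uM RS peptide at pH 7.5 with Mg2+.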
# [15] = molecular target: Ubiquitin carboxyl-terminal hydrolase 1 (Homo sapiens) (UniProt O94782); test: Inhibitors of USP1/UAF1: Pilot qHTS (AID 504865); settings: purified USP1/UAF1, Ub-rhodamine cleavage fluorescence; series mostly up to 54.9 µM;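 also: rhodamine fluorescence freed from ubiquitin-rhodamine substrate followed over time; top concentration of the series differs between compounds; % is scaled to controls: 0 for no effect and ±100 for the full control effect; nearly all actives have a fitted effect of over 35% in size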
# Sequence of Ubiquitin carboxyl-terminal hydrolase 1 (Homo sapiens) (O94782 whole entry, looked up): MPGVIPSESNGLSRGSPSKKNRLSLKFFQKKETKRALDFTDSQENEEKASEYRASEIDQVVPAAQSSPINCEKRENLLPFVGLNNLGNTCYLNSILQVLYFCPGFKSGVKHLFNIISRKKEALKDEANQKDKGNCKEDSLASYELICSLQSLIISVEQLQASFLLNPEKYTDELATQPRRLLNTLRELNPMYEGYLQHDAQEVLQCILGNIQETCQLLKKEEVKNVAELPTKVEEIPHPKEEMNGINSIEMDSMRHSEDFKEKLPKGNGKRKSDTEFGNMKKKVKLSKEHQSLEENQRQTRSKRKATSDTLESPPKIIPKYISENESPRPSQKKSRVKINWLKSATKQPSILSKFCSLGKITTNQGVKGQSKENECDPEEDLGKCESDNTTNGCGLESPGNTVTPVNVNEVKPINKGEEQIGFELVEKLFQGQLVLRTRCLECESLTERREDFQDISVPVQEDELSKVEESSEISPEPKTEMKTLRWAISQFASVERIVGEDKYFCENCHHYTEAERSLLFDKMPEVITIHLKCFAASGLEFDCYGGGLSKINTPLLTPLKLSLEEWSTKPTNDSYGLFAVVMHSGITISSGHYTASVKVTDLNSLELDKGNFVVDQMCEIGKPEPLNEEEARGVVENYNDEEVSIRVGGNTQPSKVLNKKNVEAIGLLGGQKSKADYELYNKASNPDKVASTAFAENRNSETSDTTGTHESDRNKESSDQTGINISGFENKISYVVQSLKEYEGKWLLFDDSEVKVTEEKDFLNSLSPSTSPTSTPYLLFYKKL
# Procedure, shortened: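 Deubiquitinase activity followed as kinetic rhodamine fluorescence release from 150 nM Ub-Rho. 1 nM USP1/UAF1 with compound, after 15 min room-temperature preincubation, in HEPES pH 7.8 buffer containing TCEP, EDTA, BSA and Tween-20.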
# [16] = Primary qHTS for small molecule stabilizers of the endoplasmic reticulum resident proteome: Secreted ER Calcium Modulated Protein (SERCaMP) assay (AID 1508630); settings: SH-SY5Y GLuc-SERCaMP (Gaussia luciferase released on ER calcium loss) secretion, thapsigargin, luminescence; series mostly up to 38.4 µM; also: % is scaled to controls: 0 for no effect and ±100 for the full control effect
# Procedure, shortened: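 GLuc-SERCaMP-expressing SH-SY5Y cells, pretreated 16 h with compound, are challenged with thapsigargin to empty ER calcium stores; after 4 h, coelenterazine is added directly to the medium and luminescence is imaged.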
# [17] = molecular target: Cytochrome P450 3A4 (Homo sapiens) (UniProt P08684); test: qHTS Assay for Inhibitors and Substrates of Cytochrome P450 3A4 (AID 884); settings: recombinant CYP3A4, Luciferin-PPXE luminescence; series mostly up to 57.1 µM; also: potency is read from the fitted curve at half-maximal effect; nearly all actives have a fitted effect of over 50% in size
# Procedure, shortened: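 20 nM human CYP3A4 with 25 uM Luciferin-PPXE (at KM) in 200 mM KPO4, preincubated 10 min with compound; NADPH regeneration started a 60 min RT reaction. Luciferin detected by luminescence, normalized to 57 uM ketoconazole as full inhibition.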
# [18] = measured here: cell count channel max response
# [19] = measured here: lipid channel max response
SMILES,Potency [1],"activity change, negative = inhibition [2]",Potency [3],"activity change, negative = inhibition [4]","activity, negative = inhibition [5]",Potency [6],Potency [7],outcome [8],Potency [9],Potency [10],"activity change, negative = inhibition [11]","max response [11, 18]","max response [11, 19]",Potency [12],Potency [13],Potency [14],Potency [15],Potency [16],Potency [17]
CN(C)c1ncc2nc(-c3cc(F)cc(F)c3)c(=O)n(CCC#N)c2n1,> 11.4 µM (inactive),4.37% (inactive),inactive,29.2% (inactive),2.22% (inactive),> 9.22 µM (inactive),> 46 µM (inactive),inactive,inactive,inactive,3.22% (inactive),19.6%,21.3%,inactive,inactive,inactive,inactive,inactive,–
COCCNc1ncnc2ccc(-c3ccc(C(=O)N(C)C)cc3)cc12,> 11.4 µM (inactive),-7.19% (inactive),inactive,11.8% (inactive),0.699% (inactive),> 46 µM (inactive),> 46 µM (inactive),inactive,inactive,inactive,-0.0247% (inactive),4.77%,3.74%,inactive,inactive,inactive,inactive,inactive,–
COCCn1c(=O)c(C)nc2cnc(N3CCN(C)CC3)nc21,> 11.4 µM (inactive),-5.64% (inactive),15.8 µM (active),4.52% (inactive),-3.76% (inactive),> 9.22 µM (inactive),> 46 µM (inactive),inactive,inactive,–,2.08% (inactive),3.08%,2.85%,inactive,inactive,inactive,inactive,inactive,–
COc1ccc(Oc2ncc3nc(C)c(=O)n(C[C@H]4CCCO4)c3n2)cc1,> 11.4 µM (inactive),-5.04% (inactive),12.6 µM (active),1.62% (inactive),-14.8% (inactive),> 9.22 µM (inactive),> 46 µM (inactive),inactive,inactive,inactive,-2.24% (inactive),-3.75%,-4.08%,inactive,inactive,inactive,inactive,inactive,3.98 µM (active)
CC(=O)NCCNc1cc(-c2ccccc2CN(C)C)ncn1,> 11.4 µM (inactive),3.33% (inactive),inactive,-5.44% (inactive),2.18% (inactive),> 46 µM (inactive),> 46 µM (inactive),inactive,inactive,–,-0.819% (inactive),11.1%,8.32%,inactive,inactive,inactive,inactive,inactive,–

# Reference: PubChem BioAssay (NCATS)
